1 compound from ChEMBL document CHEMBL2218924, “A broad activity screen in support of a chemogenomic map for kinase signalling research and drug discovery” (Biochem J, 2013) can be followed below.

For experiment [1], the target named is T1, TGF-beta receptor type-1 (Homo sapiens) (UniProt P36897).
T1 sequence (whole entry): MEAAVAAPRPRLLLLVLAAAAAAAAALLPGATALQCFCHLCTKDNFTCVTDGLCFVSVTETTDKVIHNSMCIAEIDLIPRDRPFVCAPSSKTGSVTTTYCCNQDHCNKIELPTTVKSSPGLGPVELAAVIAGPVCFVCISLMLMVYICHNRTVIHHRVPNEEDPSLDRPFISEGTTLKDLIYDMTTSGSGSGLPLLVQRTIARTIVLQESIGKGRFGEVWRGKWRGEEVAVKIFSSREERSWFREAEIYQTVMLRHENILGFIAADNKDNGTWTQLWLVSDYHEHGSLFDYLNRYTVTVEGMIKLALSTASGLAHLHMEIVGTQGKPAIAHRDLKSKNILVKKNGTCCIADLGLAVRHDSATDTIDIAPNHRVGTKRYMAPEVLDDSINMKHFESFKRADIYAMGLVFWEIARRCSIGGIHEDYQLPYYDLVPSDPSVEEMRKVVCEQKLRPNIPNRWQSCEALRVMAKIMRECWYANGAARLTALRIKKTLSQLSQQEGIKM
The following applies: at 1 µM.

Experiment [2] concerns the target T1, TGF-beta receptor type-1 (Homo sapiens). The following applies: at 10 µM.
For experiment [3], the target named is Insulin-like growth factor 1 receptor (Homo sapiens) (UniProt P08069). The following applies: at 1 µM.
Experiment [4] has the same target. To be noted: at 10 µM.
Experiment [5] has as its target T2, Inhibitor of nuclear factor kappa-B kinase subunit alpha (Homo sapiens) (UniProt O15111).
T2 sequence (whole entry): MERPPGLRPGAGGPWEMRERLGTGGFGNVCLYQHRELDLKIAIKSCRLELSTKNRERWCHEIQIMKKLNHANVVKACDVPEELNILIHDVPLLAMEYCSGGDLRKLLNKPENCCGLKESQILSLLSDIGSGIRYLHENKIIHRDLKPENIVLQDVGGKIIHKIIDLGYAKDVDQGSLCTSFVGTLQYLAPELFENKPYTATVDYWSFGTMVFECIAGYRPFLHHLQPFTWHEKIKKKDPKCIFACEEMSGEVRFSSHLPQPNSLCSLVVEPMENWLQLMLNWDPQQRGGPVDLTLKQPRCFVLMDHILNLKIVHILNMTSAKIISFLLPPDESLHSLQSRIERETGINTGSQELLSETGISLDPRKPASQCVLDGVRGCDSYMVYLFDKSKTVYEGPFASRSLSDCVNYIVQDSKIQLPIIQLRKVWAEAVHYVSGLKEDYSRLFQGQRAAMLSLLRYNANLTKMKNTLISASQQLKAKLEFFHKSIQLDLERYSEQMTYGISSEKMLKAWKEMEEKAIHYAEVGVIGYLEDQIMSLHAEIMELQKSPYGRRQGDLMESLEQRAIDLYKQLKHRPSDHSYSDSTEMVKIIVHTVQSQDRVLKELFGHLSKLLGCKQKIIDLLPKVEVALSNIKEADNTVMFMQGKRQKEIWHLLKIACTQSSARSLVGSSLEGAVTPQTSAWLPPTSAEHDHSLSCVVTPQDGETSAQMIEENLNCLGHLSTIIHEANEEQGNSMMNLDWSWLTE
The following applies: at 1 µM.

For experiment [6], the target named is T2, Inhibitor of nuclear factor kappa-B kinase subunit alpha (Homo sapiens). The following applies: at 10 µM.
Experiment [7] has as its target T3, Inhibitor of nuclear factor kappa-B kinase subunit beta (Homo sapiens) (UniProt O14920).
T3 sequence (whole entry): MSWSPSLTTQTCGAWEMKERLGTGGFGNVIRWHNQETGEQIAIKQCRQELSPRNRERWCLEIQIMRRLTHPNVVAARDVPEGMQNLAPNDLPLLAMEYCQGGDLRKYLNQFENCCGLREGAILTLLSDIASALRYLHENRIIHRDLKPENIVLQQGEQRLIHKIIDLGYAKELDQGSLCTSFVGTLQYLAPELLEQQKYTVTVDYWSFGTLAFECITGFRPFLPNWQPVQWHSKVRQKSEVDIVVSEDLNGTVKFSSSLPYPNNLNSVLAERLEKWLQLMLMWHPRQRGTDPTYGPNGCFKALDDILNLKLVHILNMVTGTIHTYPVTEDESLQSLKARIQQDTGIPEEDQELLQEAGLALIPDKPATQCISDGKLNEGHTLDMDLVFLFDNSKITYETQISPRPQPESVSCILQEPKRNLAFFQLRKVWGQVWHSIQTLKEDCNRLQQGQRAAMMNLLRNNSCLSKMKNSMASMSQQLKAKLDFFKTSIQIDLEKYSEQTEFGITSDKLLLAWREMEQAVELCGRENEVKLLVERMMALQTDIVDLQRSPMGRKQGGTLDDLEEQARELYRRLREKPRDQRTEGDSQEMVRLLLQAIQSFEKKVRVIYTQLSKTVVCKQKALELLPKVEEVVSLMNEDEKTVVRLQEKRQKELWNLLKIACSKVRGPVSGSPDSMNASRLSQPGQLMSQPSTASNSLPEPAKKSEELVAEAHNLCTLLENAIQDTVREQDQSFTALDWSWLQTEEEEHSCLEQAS
To be noted: at 1 µM.

Experiment [8] addresses T3, Inhibitor of nuclear factor kappa-B kinase subunit beta (Homo sapiens). To be noted: at 10 µM.
Experiment [9] has as its target Insulin receptor (Homo sapiens) (UniProt P06213). The following applies: at 1 µM.

The structures appear in SMILES notation.

Chain of Insulin-like growth factor 1 receptor (Homo sapiens) (P08069 31-736 limits assumed): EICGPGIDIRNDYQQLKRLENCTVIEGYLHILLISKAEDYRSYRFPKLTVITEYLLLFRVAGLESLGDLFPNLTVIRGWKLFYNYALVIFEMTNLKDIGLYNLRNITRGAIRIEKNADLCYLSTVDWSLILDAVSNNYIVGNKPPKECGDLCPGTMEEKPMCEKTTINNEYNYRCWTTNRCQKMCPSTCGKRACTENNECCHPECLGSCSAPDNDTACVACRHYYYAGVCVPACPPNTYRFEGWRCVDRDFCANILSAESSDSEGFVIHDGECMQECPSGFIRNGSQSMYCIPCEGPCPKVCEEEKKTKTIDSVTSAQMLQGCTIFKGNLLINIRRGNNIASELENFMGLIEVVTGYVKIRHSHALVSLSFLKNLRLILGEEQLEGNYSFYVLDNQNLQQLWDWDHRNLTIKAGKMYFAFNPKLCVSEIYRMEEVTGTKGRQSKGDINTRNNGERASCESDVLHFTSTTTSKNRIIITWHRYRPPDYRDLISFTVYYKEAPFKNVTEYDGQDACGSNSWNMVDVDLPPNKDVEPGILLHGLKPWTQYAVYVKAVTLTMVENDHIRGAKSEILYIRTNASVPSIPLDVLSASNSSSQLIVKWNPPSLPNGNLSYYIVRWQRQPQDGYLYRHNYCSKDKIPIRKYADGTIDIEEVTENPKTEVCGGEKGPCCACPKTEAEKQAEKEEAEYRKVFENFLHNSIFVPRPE
Chain of Insulin-like growth factor 1 receptor (Homo sapiens) (P08069 741-1367 limits assumed): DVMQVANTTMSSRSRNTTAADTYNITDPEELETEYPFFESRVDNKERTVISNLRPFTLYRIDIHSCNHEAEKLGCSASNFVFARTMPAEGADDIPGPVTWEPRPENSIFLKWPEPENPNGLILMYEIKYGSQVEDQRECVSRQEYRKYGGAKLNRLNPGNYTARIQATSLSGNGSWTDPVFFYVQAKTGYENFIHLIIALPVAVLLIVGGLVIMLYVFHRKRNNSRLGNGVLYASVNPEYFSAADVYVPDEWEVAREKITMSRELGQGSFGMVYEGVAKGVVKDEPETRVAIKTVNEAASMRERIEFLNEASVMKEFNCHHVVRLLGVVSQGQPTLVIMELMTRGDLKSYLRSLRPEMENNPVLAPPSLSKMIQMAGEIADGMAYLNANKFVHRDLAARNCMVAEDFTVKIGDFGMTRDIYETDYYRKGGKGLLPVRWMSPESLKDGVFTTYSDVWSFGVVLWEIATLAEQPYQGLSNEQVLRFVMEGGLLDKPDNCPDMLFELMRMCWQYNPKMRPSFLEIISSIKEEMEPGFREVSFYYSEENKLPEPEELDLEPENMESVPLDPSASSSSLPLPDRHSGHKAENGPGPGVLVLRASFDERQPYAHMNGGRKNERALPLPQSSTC
Chain of Insulin receptor (Homo sapiens) (P06213 28-758 limits assumed): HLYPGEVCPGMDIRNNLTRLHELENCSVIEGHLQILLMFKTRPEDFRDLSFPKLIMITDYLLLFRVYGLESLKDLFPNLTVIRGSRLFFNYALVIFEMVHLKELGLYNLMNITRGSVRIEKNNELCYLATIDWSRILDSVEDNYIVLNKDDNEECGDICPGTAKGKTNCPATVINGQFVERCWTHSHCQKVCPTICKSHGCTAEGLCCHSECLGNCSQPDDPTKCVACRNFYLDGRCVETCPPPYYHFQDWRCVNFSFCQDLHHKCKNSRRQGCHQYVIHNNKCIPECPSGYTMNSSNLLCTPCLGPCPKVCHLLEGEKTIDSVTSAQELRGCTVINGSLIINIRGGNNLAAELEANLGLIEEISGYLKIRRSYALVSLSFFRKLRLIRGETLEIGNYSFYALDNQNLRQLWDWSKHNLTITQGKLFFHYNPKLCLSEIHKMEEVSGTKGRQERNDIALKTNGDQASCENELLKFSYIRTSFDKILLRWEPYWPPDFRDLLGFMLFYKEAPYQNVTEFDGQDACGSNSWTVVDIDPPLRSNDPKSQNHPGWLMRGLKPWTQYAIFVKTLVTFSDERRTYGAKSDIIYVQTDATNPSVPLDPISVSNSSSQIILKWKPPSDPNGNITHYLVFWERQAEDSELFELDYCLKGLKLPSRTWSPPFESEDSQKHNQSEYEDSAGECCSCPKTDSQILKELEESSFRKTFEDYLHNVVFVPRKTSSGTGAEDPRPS
Chain of Insulin receptor (Homo sapiens) (P06213 763-1382 limits assumed): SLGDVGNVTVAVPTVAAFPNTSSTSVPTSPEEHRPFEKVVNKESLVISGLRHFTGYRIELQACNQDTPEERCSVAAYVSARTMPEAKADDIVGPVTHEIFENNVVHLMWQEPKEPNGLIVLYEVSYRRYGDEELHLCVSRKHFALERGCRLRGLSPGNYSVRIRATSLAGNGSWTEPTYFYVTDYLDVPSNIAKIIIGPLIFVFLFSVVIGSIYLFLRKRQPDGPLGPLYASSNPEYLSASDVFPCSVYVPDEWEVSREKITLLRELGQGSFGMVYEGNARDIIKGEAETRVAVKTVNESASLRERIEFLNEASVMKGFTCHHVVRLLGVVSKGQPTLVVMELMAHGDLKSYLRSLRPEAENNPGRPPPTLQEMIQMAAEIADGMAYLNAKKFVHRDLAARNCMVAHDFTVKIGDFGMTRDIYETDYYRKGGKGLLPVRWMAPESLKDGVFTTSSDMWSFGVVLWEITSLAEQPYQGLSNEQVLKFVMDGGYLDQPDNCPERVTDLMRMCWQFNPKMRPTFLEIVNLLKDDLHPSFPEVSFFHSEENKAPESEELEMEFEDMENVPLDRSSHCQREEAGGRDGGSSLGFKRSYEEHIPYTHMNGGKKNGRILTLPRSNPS

As to `O=C1Nc2ccccc2/C1=C1/Nc2ccccc2/C1=N\OCCC(O)CO` (centres undefined), the residual activity (usually the signal under treatment as a percentage of the control signal) in experiment [1] is 77%; in [2], 64%; in [3], 10%; in [4], 10%; in experiment [5], 82%; in experiment [6], 46%. Also, the residual activity came out at 104% in experiment [7], 66% in experiment [8] and 17% in experiment [9].
